PLAP activator = activates human placental alkaline phosphatase; AID 696; activation fold at 20 µM; purified PLAP enzyme, luminescent substrate read-out; hits give high values; P05187; 96,000 compounds, 1.2% hits; in the data active = activation fold above about 2
Target sequence (P05187 whole entry, looked up): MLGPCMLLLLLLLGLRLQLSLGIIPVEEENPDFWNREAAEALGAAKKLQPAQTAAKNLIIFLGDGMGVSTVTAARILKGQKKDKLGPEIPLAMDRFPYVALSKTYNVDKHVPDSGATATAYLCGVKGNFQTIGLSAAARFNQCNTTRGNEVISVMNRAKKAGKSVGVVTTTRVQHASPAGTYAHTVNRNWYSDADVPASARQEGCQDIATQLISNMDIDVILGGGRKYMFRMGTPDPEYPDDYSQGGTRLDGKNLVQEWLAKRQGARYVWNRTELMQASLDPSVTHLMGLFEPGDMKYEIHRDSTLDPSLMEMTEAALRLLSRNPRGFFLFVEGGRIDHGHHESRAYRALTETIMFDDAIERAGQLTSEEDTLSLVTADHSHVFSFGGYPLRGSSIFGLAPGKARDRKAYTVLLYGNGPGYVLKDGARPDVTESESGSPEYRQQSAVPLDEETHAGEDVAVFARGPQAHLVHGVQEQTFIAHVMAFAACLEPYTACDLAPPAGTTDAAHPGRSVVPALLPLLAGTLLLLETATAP
CYP2C19 activ = increases human CYP2C19 enzyme activity | activation factor at 5 µM | AID 1025 | 96,000 tested, under 10 active | P33261 | recombinant CYP2C19, luciferin-H EGE luminescence; hits give high values; 0 = fully inhibited enzyme, 1 = untreated enzyme;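 active = activation factor of at least 2 at 5 µM in the primary screen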;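 note: 0 = wells with 2.5 mM tranylcypromine and 1 = vehicle-only wells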
CYP2C9 act = CYP2C9 (human) activation; activation factor at 5 µM; AID 1024; 96,000 compounds, 1.4% hits; recombinant CYP2C9, luciferin-H conversion, luminescence; hits give high values; factor 1 = untreated enzyme, 0 = blocked;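 active = activation factor of 2 or more for CYP2C9 at a 5 µM dose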;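 note: 0 = sulfaphenazole-blocked wells and 1 = vehicle-only wells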
CYP2C19 inh = human CYP2C19 inhibition | AID 778 | P33261 | CYP2C19 Supersomes, luciferin-H EGE luminescence, 30 min | 96,000 compounds, 21% hits | inhibition, % at 5 µM;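 active = CYP2C19 inhibition above a set limit at 5 µM in the primary screen, cut at about 50% in these data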;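 note: plate controls were negative control wells for no effect and 2.5 mM tranylcypromine positive control for full effect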
CYP2C9 inhib = blocks human cytochrome P450 2C9; P11712; CYP2C9 Supersomes, luciferin-H conversion, luminescence; inhibition, % at 5 µM; 96,000 compounds, 20% hits; AID 777;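 active = blocking of liver enzyme CYP2C9 beyond about 50% at 5 µM, limit read from the data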
Numbers without * were called inactive. An excerpt weighted towards active compounds, which were near 31% of everything screened.

How did Cc1cc(NC(=O)C2(c3ccccc3)CCCC2)no1 do in these assays?
PLAP activator: 1; CYP2C19 activ: 0.6; CYP2C9 act: 0.7; CYP2C19 inh: 42; CYP2C9 inhib: 29

How did COC(=O)c1ccc(Cl)c(NC(=O)CSc2ncn[nH]2)c1 do in these assays?
PLAP activator: 1.8; CYP2C19 activ: 0.3; CYP2C9 act: 0.6; CYP2C19 inh: 74*; CYP2C9 inhib: 41

Results for CC(C)(C)NCC1(CO)SC(N)=NC1=O (stereo not drawn) ?
PLAP activator: 1.1; CYP2C19 activ: 1.1; CYP2C9 act: 1.2; CYP2C19 inh: -10; CYP2C9 inhib: -18

What do the screens show for `COC(=O)c1ccccc1S(=O)(=O)N1Cc2cc([N+](=O)[O-])ccc2Oc2ccccc21`?
PLAP activator: 1.1; CYP2C19 activ: 0; CYP2C9 act: 0.4; CYP2C19 inh: 100*; CYP2C9 inhib: 62*

How did O=C(Cn1nnc(-c2ccccc2)n1)NCc1ccco1 do in these assays?
PLAP activator: 1; CYP2C19 activ: 0.4; CYP2C9 act: 1.1; CYP2C19 inh: 61*; CYP2C9 inhib: -12

How did COc1ccc(N2CC(C(=O)NC3CC(C)(C)NC(C)(C)C3)CC2=O)cc1 (stereo not drawn) do in these assays?
PLAP activator: 1; CYP2C19 activ: 1.1; CYP2C9 act: 0.9; CYP2C19 inh: -11; CYP2C9 inhib: 10

Results for O=C(NCCN1CCOCC1)c1ccncc1 ?
PLAP activator: 1.1; CYP2C19 activ: 0.2; CYP2C9 act: 0.9; CYP2C19 inh: 81*; CYP2C9 inhib: 15

What do the screens show for `Cc1c(C(=O)O)sc2ncn(C)c(=O)c12`?
PLAP activator: 0.9; CYP2C19 activ: 1.1; CYP2C9 act: 0.9; CYP2C19 inh: -9; CYP2C9 inhib: 14

Results for O=C(O)Cc1ccc2[nH]c3ccc(CC(=O)O)cc3c2c1 ?
PLAP activator: 0.9; CYP2C19 activ: 1; CYP2C9 act: 1; CYP2C19 inh: -1; CYP2C9 inhib: -2

Results for O=C(c1ccc2c(c1)OCCO2)C1CCN(C(=O)c2ccc(F)c(F)c2)CC1 ?
PLAP activator: 1.6; CYP2C19 activ: 0.2; CYP2C9 act: 0.5; CYP2C19 inh: 75*; CYP2C9 inhib: 47

What do the screens show for `O=C(CN1C(=O)COc2ccc(Cl)cc21)Nc1ccc2c(c1)OCCO2`?
PLAP activator: 0.9; CYP2C19 activ: 0.8; CYP2C9 act: 0.7; CYP2C19 inh: 22; CYP2C9 inhib: 32

How did CCOC(=O)C1=C(C)NC(=O)NC1c1ccc(N(CC)CC)cc1 (stereo not drawn) do in these assays?
PLAP activator: 0.9; CYP2C19 activ: 0.8; CYP2C9 act: 0.5; CYP2C19 inh: 17; CYP2C9 inhib: 52*

What do the screens show for `COc1ccc2nc(NC(=O)c3ccc4ncsc4c3)sc2c1`?
PLAP activator: 1; CYP2C19 activ: 1.1; CYP2C9 act: 0.5; CYP2C19 inh: -6; CYP2C9 inhib: 54*

Results for O=C(/C=C\Nc1cccc(F)c1)c1cccs1 ?
PLAP activator: 0.8; CYP2C19 activ: 0.4; CYP2C9 act: 0.8; CYP2C19 inh: 55*; CYP2C9 inhib: 20

What do the screens show for `COc1ccccc1-n1c(SCC(=O)NC2CCCCC2)nc2c(c1=O)SCC2`?
PLAP activator: 0.9; CYP2C19 activ: 0.9; CYP2C9 act: 1; CYP2C19 inh: 12; CYP2C9 inhib: 2

What do the screens show for `CCOc1ccccc1N(CC(=O)OC)S(=O)(=O)c1ccccc1`?
PLAP activator: 1.2; CYP2C19 activ: 0.5; CYP2C9 act: 0.3; CYP2C19 inh: 51*; CYP2C9 inhib: 71*

How did N#CC(c1ccc(F)cc1)c1ccc(C(=O)c2ccccc2)cc1 (stereo not drawn) do in these assays?
CYP2C19 activ: 0.2; CYP2C9 act: 0.1; CYP2C19 inh: 76*; CYP2C9 inhib: 91*

Results for O=C(O)C1CCC(=O)N1C1CCCC1 (stereo not drawn) ?
PLAP activator: 0.9; CYP2C19 activ: 1; CYP2C9 act: 1.1; CYP2C19 inh: 0; CYP2C9 inhib: -11

How did O=C(NCc1ccc(N2CCCC2=O)cc1)c1cnccn1 do in these assays?
PLAP activator: 0.9; CYP2C19 activ: 0.8; CYP2C9 act: 1; CYP2C19 inh: 15; CYP2C9 inhib: -2

How did COC(=O)c1ccc(CSc2nc(C(F)(F)F)c3c(c2C#N)CCC3)o1 do in these assays?
PLAP activator: 1.3; CYP2C19 activ: 0.2; CYP2C9 act: 0.9; CYP2C19 inh: 78*; CYP2C9 inhib: 6

Results for Cc1ccc(-c2nnc(SCC(=O)N3CCCC3)o2)cc1C ?
PLAP activator: 1.5; CYP2C19 activ: 0.5; CYP2C9 act: 1.7; CYP2C19 inh: 53*; CYP2C9 inhib: -71

How did CC(C)OC(=O)CSc1nnc(-c2ccncc2)n1N do in these assays?
PLAP activator: 1; CYP2C19 activ: 0.1; CYP2C9 act: 0.4; CYP2C19 inh: 86*; CYP2C9 inhib: 56*

What do the screens show for `COc1ccc(C(=O)Nc2cccc(C(=O)N3CCN(C)CC3)c2)cc1`?
PLAP activator: 1.3; CYP2C19 activ: 0.9; CYP2C9 act: 0.8; CYP2C19 inh: 15; CYP2C9 inhib: 16

What do the screens show for `Cc1n[nH]c(C)c1CCc1nc2c3ccccc3nc(SCC(N)=O)n2n1`?
PLAP activator: 1.5; CYP2C19 activ: 1.1; CYP2C9 act: 0.8; CYP2C19 inh: -6; CYP2C9 inhib: 17

How did CCOC(=O)c1cc(S(=O)(=O)N2CCN(C(=O)OCC)CC2)cn1C do in these assays?
PLAP activator: 1.1; CYP2C19 activ: 0.8; CYP2C9 act: 0.8; CYP2C19 inh: 24; CYP2C9 inhib: 19

What do the screens show for `COc1ccccc1NC(=O)CSc1nnc(-c2ccncc2)n1CC1CCCO1` (stereo not drawn)?
PLAP activator: 1.2; CYP2C19 activ: 1; CYP2C9 act: 0.9; CYP2C19 inh: 2; CYP2C9 inhib: 10

What do the screens show for `O=C(Cn1ccc2ccccc2c1=O)NCCC(=O)Nc1ccc2c(c1)OCCO2`?
PLAP activator: 1.1; CYP2C19 activ: 0.9; CYP2C9 act: 0.6; CYP2C19 inh: 10; CYP2C9 inhib: 40

What do the screens show for `O=C(O)c1cc(NCc2c(F)cccc2Cl)ccc1N1CCOCC1`?
PLAP activator: 1.3; CYP2C19 activ: 1; CYP2C9 act: 0.7; CYP2C19 inh: -5; CYP2C9 inhib: 25

What do the screens show for `CC1(C)CC(NC(=O)CCC2CCCC2)CC(C)(C)N1`?
PLAP activator: 0.7; CYP2C19 activ: 1; CYP2C9 act: 0.9; CYP2C19 inh: -4; CYP2C9 inhib: 13

What do the screens show for `COc1ccccc1N1C(=O)C2C3C=CC(C3)C2(C)C1=O` (stereo not drawn)?
PLAP activator: 0.8; CYP2C19 activ: 0.9; CYP2C9 act: 1.1; CYP2C19 inh: 14; CYP2C9 inhib: -7

Results for CCc1nc(NCC(C)C)c(C#N)c2c1COC(C)(C)C2 ?
PLAP activator: 0.8; CYP2C19 activ: 0.9; CYP2C9 act: 0.8; CYP2C19 inh: 8; CYP2C9 inhib: 19

How did COc1ccc(C(=O)C(CO)Oc2ccccc2OC)cc1OC (stereo not drawn) do in these assays?
PLAP activator: 1.2; CYP2C19 activ: 0.7; CYP2C9 act: 1.1; CYP2C19 inh: 30; CYP2C9 inhib: -10

High-throughput results deposited in PubChem BioAssay by Sanford-Burnham Center for Chemical Genomics.
